The record followed here is PubChem BioAssay AID652048 (National Center for Advancing Translational Sciences (NCATS), 2013).

Values joined by “and” are separate entries in the source; they are usually repeats but may differ in a detail not shown here. Identical values can stand only once. The whole screen tested about 410,000 compounds, of which about 2,400 (0.59%) were called active. The sample holds actives, similar compounds and a random draw of the others, so the mix is not that of the screen. Cut-off read from the data, not from the text of the source: active = max activation above about 30%; inactive = the rest. Some structures have more than one record in an assay (separate samples or runs), and their calls can disagree.

Sequence of D(3) dopamine receptor (Homo sapiens) (P35462 whole entry, looked up): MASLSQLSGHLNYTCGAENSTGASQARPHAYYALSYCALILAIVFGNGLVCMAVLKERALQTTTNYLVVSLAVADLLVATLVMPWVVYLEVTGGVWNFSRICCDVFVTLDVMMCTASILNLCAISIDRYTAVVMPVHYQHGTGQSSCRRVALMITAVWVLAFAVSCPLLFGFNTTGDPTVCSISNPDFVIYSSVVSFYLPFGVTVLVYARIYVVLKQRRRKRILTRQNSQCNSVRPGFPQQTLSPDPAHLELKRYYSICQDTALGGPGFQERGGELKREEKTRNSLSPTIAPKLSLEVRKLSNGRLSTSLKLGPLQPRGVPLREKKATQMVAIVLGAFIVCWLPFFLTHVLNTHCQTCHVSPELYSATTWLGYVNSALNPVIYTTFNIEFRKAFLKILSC

The assay has as its target D(3) dopamine receptor (Homo sapiens) (UniProt P35462). As to the kind of experiment: qHTS of D3 Dopamine Receptor Agonist: qHTS. Note: 0% is about no effect. Particulars: D3R DiscoveRx beta-arrestin cells, luminescence, 90 min; stronger effect = higher value. In outline: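 Cells at 1500/well, incubated overnight, then treated with pinned compounds (dopamine as control) for 90 min at 37 degrees C. DiscoveRx reagent added for 30 - 60 minutes at room temperature; luminescence read.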
Consider `Cc1ccc(-c2ncc(Cl)cc2-c2ccc(S(C)(=O)=O)cc2)cn1`, for which the max activation is 3.29% (inactive).
Consider `COc1cccc(C(=O)N(Cc2cccc(Cl)c2)Cc2ccco2)c1`, for which the max activation is -11.4% (inactive).
In the case of `COc1ccc(-c2noc(CCC(=O)N3CCN(c4cccc(C)c4)CC3)n2)cc1` it was 35.7% (active); in that of `O=C(CC[C@H]1O[C@@H](n2ccc(=O)[nH]c2=O)[C@H](O)[C@@H]1O)N[C@H](Cc1ccccc1)C(=O)NCc1ccco1`, 13.5% (inactive).
In the case of `CC1CCN(C(=O)COC(=O)c2cc(=O)[nH]c3ccccc23)CC1` it was -2.85% (inactive); in that of `CO/N=C(\C(=O)N[C@@H]1C(=O)N2C(C(=O)O)=CCS[C@H]12)c1csc(N)n1`, 3.03% (inactive).
In the case of `CCOCCn1c(-c2ccccc2)nc2ccccc21` it was 65.4% (active).
Take `CCC(=O)N1CCc2cc(Br)cc(S(=O)(=O)NCc3ccc(Cl)cc3)c21`: the max activation was -15.3% (inactive).
In the case of `CCN1CCN(C(=O)Cn2nc(C)n3c(cc4c(OC)cccc43)c2=O)CC1` it was 75.8% (active); in that of `COc1ccccc1CNS(=O)(=O)c1ccc2c(c1)NC(=O)CS2`, 5.98% (inactive).
In the case of `Cc1noc(C)c1C(=O)Nc1ccccn1`, the max activation was 31.1% (active).
In the case of `Cc1cc(Cl)ccc1NC(=S)N1CCC(C(N)=O)(N2CCCCC2)CC1` it was 5% (inactive); in that of `COc1ccc(OC)c2sc(N3CCN(C(=O)C4COc5ccccc5O4)CC3)nc12` (stereo unspecified), -1.78% (inactive); in that of `O=C(OCc1ccccc1)c1ccc(O)cc1`, 3.77% (inactive).
In the case of `CCN=C1S/C(=C\c2cc(Br)ccc2OCC(=O)OCC)C(=O)N1CC` it was 5.26% (inactive); in that of `COc1ccc(C)cc1Nc1nc2ccccc2c2nnc(C)n12`, 8.25% (inactive).
In the case of `COc1ccc(-c2nc3n(c2Br)CCC3)cc1` it was 8% (inactive); in that of `C[C@H](NC(=O)c1nc[nH]c1C(=O)NCC(=O)OC(C)(C)C)c1ccccc1`, -13.3% (inactive).
For `FCOC(C(F)(F)F)C(F)(F)F`, the max activation is 9.08% (inactive).
In the case of `O=C1c2cccc3cccc(c23)N1CN1CCN(c2ccccn2)CC1`, the max activation is 7.73% (inactive).
As to `Cc1ccc(Cc2nc3ccccc3nc2SCC(=O)Nc2cccc(C(F)(F)F)c2)cc1`, the max activation was 4.77% (inactive).
In the case of `CCOc1cccc2sc(N3CCN(C(=O)C4CC4)CC3)nc12` it was -4.91% (inactive); in that of `CCCCNc1c(-c2ccc(OC)c(Sc3ccc(OC)cc3)c2)nc2ccc(Cl)cn12`, 44.7% (active).
As for `O=C(CSc1nccn1-c1ccc(F)cc1)Nc1cccc2ccccc12`, the max activation was 7.68% (inactive).
In the case of `COc1ccc(C(=O)COC(=O)c2c(C)noc2C)cc1Cl` it was -4.54% (inactive).
As to `CO[C@H]1C=CO[C@@]2(C)Oc3c(C)c(O)c4c(O)c(c(/C=N/N5CCN(C)CC5)c(O)c4c3C2=O)NC(=O)/C(C)=C\C=C[C@H](C)[C@H](O)[C@@H](C)[C@@H](O)[C@@H](C)[C@H](OC(C)=O)[C@@H]1C`, the max activation is -16.3% (inactive).
In the case of `N#Cc1ccc(-c2ccc(F)cc2)nc1Sc1ccccc1` it was 5.43% (inactive); in that of `c1ccc2cc(C3=NCCN3)ccc2c1`, -15.2% (inactive).
`COc1ccc(N2CCN(S(=O)(=O)c3ccc(-c4coc(C)n4)cc3)CC2)cc1`: the max activation was 1.53% (inactive).
For the compound `COc1ccc(-c2nc3cnccn3c2NC2CCCCC2)cc1-c1cccc(Cl)c1`, the max activation is 7.25% (inactive) and 47.9% (active).
In the case of `COC(=O)c1sccc1S(=O)(=O)N(CC(=O)Nc1ccc(C)c(F)c1)c1ccc(C)c(C)c1` it was -2.21% (inactive).
In the case of `O=c1c(=O)n(Cc2c(F)cccc2Cl)ccn1Cc1ccccc1` it was -9.07% (inactive).
In the case of `CCC(C)[C@@H](N)C(=O)O` (stereo partly specified) it was 1.21% (inactive); in that of `O=C(CCn1ccc2cc(S(=O)(=O)N3CCCC3)ccc21)NCc1cccc(Cl)c1`, -1.61% (inactive).
For `COc1cc2ccccc2cc1C(=O)Nc1ccc(NC(=O)c2cccs2)cc1`, the max activation was 30% (active).
In the case of `CCSc1nnc2c(n1)OC(c1ccc(OCC(=O)O)cc1)Nc1ccccc1-2` (stereo unspecified) it was 6.71% (inactive); in that of `Cc1ccccc1C(=O)Nc1sc2c(c1C(=O)N1CCC(C)CC1)CCCC2`, -2.21% (inactive).
As to `Cc1c(-c2nsc(NC(=O)c3cccc(Cl)c3)n2)nnn1-c1ccccc1C(F)(F)F`, the max activation was -0.907% (inactive).
Take `CCc1cccc(NC(=O)CN(C)S(=O)(=O)c2ccc3[nH]c4c(c3c2)CCCC4)c1`: the max activation is -8.32% (inactive).
For `CCOCCn1c(C(C)C)nc2ccccc21`, the max activation was -2.13% (inactive).
In the case of `CCC(=O)Nc1ccc2c(c1)nc(CCN1CCN(c3ccccn3)CC1)n2C` it was 38.1% (active); in that of `Cc1ccc(OCC(=O)Nc2ccc(OCc3cc(=O)n4c(C)csc4n3)cc2)cc1C`, 4.15% (inactive); in that of `Fc1ccc(-c2nn(-c3ccccc3Cl)c3c2cnc2ccccc23)cc1`, 0.11% (inactive).
`COc1ccc(NC(=O)CCN2CCN(CCO)CC2)cc1`: the max activation is 4.05% (inactive).
In the case of `CCOc1ccc(CNC(=O)C2CCN(c3nnc(-n4cccc4CNc4ccc(C)cc4)s3)CC2)cc1OC` it was 1.82% (inactive); in that of `CCOC(=O)CSc1nnc(CNC(=O)c2cccs2)n1-c1cc(OC)ccc1OC`, 6.63% (inactive); in that of `CCC(Cc1ccccc1)NS(=O)(=O)c1ccc2c(c1)NC(=O)CS2` (stereo unspecified), 34.1% (active).
Regarding `COc1ccc(-c2nc3c(s2)CCc2onc(-c4ccc(Br)cc4)c2-3)cc1`, the max activation is 31.5% (active).
In the case of `COc1cccc(C2=CC(=O)C[C@H](c3ccc(OC)c(OC)c3)C2)c1` it was -0.655% (inactive); in that of `Cc1cccc(C(=O)OCC(=O)Nc2sccc2C(N)=O)c1C`, 3.92% (inactive); in that of `Cc1cc(/C=C2/SC(=O)N(CC(=O)N3CCCC3)C2=O)ccc1N1CCOCC1`, -0.0029% (inactive).
